Records with an inconclusive call do not appear. Active and inactive are the calls of the source.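 Rule for the calls, unless noted: active = inhibition over a set limit, the all-compound mean plus 3 SD, in both replicate runs; inconclusive = over that limit in just one replicate run; inactive = at or under that limit in both runs.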

Experiment [1] in a line: Her2 expression decrease, cell viability multiplex – SKBR3 breast tumor cells, AlphaScreen, ATP viability, primary screen (AID 461;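 active = Her2 level under about 52% in both replicate screens, with viability over 70% of control, limit read from the data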;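 for Her2 level: lower value means less Her2 protein in the cells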;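 for viability: percent of carrier control wells set as 100% viability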). Conditions: SKBR3 Her2 protein level, 18-24 h, measured here: SKBR3 viability, ATP luminescence, at 10 µM. For orientation: Bead proximity is the source of the signal in Alpha formats.
Experiment [2] concerns the target Receptor tyrosine-protein kinase erbB-2 (Homo sapiens) (UniProt P04626). The experiment is described as above. Conditions: 18-24 h, at 10 µM, stronger effect = lower value.
Experiment [3] is described as follows: reduced viability of SK-BR-3 breast cancer cells – cell-based, 24 h, human, pilot screen (AID 572;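 active = viability at or below 10% of carrier control in both of two separate runs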;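 note: compound exposure lasted between 18 and 24 h rather than exactly 24 h; 100% = carrier-treated control wells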). Conditions: SK-BR-3 viability, CellTiter-Glo luminescence, at 10 µM, stronger effect = lower value. (In ATP-based viability assays light output follows the ATP content of the culture.)
A short description of experiment [4]: HUVEC growth inhibition – cell-based, human, primary screen (AID 575;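 active = viability at or below 30% in both replicate assays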;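 note: 100% = median of untreated cell wells with 0.1% DMSO on each plate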). Conditions: HUVEC proliferation, CellTiter-Glo luminescence, 72 h; at 10 µM; stronger effect = lower value.
A short description of experiment [5]: H69AR cell proliferation blockers – human, duplicate replicates, primary screen (AID 580;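 active = viability at or under a set limit in both replicates, limit being median viability minus 3 SD, cut at about 48% in these data, passing the limit was not always enough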;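 note: 100% = mean luminescence of untreated wells and 0% = no signal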). Conditions: H69AR lung tumor cells viability, ATP luminescence, 72 h; at 10 µM; stronger effect = lower value.
Experiment [6] can be described thus: MRP1 drug-resistance reversers in H69AR cells – cell-based, doxorubicin co-treatment, pilot screen (AID 601;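 active = viability loss from added drug above about 55%, and viability with drug at most 40%, in both replicates, limit read from the data, passing the limit was not always enough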). Conditions: CellTiter-Glo, 72 h, at 10 µM; for differential viability (reversal): stronger effect = higher value.
Experiment [7] can be described thus: yeast transport mutant growth inhibition pilot in 384-well plates, post-Golgi transport modulator project (AID 636; in the data active = inhibition above about 31%). Conditions: absorbance 615 nm, about 18 h, stronger effect = higher value.
Experiment [8] can be described thus: growth suppression of yeast trafficking mutant, preliminary HTS, modulators of trafficking downstream of Golgi apparatus project, 1536-format plate, OD 615 nm (AID 637; in the data active = inhibition above about 30%). Conditions: yeast transport mutant growth, absorbance 615 nm, 18 h; stronger effect = higher value.
A short description of experiment [9]: S. cerevisiae growth inhibition in permissive medium (OD615), pilot counter-assay for S. cerevisiae lifespan shortening project, permissive growth control (AID 705;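 active = growth inhibition above 25% in both replicates, a cutoff set 3 SD above the mean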). Conditions: OD615, 24 h, at 10 µM, stronger effect = higher value.
Experiment [10] can be described thus: S. cerevisiae growth inhibition in restrictive medium, OD615, pilot screen, restrictive growth control, yeast lifespan reduction project (AID 706;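 active = growth inhibition above a set limit, 3 SD over mean compound inhibition, in both replicates, cut at about 43% in these data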;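 note: modified DeaD lifespan yeast strain shifted to restrictive glucose medium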). Conditions: OD615, 48 h, at 10 µM, stronger effect = higher value.
The nature of experiment [11]: doxorubicin toxicity protection in MRP-1 cells – H69AR cells, CellTiter-Glo, duplicate, MRP-1 activator project, pilot screen (AID 807;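 active = viability increase at or above a cutoff of the median across tested compounds plus 3 SD, cut at about 8.5% in these data, passing the limit was not always enough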;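 note: compound pretreatment 18-22 h then 72 h combined with doxorubicin; 0% = doxorubicin alone and 100% = vehicle without doxorubicin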). Conditions: H69AR viability with doxorubicin, CellTiter-Glo luminescence; at 10 µM; stronger effect = higher value.
Experiment [12] in a line: viability of HCT116 without oncogenic beta-catenin – human colon tumor cells, pilot screen (AID 823;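 active = cell viability at or below a set limit in both duplicate runs, the limit being the all-compound median minus 4 SD, cut at about 23% in these data, passing the limit was not always enough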;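 note: 0% = wells killed by 20 µM Hyamine and 100% = untreated DMSO cell wells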). Conditions: HCT116 beta-catenin knockout viability, CellTiter-Glo, 60 h; at 10 µM; stronger effect = lower value.
Experiment [13] can be described thus: viability of PTEN-null HCT116 cells – cell-based, HCT116 clonal line, CellTiter-Glo, pilot screen (AID 824;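 active = viability at or below 27.92% in each of two runs, the all-compound median minus 4 SD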;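 note: 0% = 20 µM Hyamine control and 100% = vehicle cell control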). Conditions: HCT116 PTEN-deleted viability, 60 h, at 10 µM, stronger effect = lower value.
Experiment [14] in a line: RAM pathway blockade in budding yeast – dse1pr::URA3 reporter, 5-FOA selection, pilot screen (AID 869).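 Note: 0% = DMSO wells with no growth and 100% = 10 µM 1-NA-PP1 with full growth; RAM network block rescues cells from 5-FOA so hits raise OD615 growth.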 Conditions: S. cerevisiae dse1pr::URA3 5-FOA growth, OD615, 2 d; at 10 µM; stronger effect = higher value; strain carries analog-sensitive mutant Cbk1 kinase.
Experiment [15] is described as follows: RAM signaling pathway blockade in yeast – S. cerevisiae, Pdr1DBD-CYC8 efflux-inhibited sensitized strain, primary screen (AID 1298;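 active = RAM network inhibition above 8.4% in each of two replicates, 3 SD over the compound average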;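 note: 0% = DMSO untreated cells without growth and 100% = 10 µM 1-NA-PP1 full growth; higher means more yeast growth rescued from 5-FOA killing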). Conditions: S. cerevisiae cbk1-as DSE1-URA3 strain, 5-FOA growth OD615, 2 d; at 50 µM; stronger effect = higher value.
[16] abbreviates: H69AR cells + 2 uM doxorubicin, measured here: viability with 2 uM doxorubicin, stronger effect = lower value.
Where [17] appears, read: H69AR cells, compound alone cytotoxicity.

Sequence of Receptor tyrosine-protein kinase erbB-2 (Homo sapiens) (P04626 whole entry, looked up): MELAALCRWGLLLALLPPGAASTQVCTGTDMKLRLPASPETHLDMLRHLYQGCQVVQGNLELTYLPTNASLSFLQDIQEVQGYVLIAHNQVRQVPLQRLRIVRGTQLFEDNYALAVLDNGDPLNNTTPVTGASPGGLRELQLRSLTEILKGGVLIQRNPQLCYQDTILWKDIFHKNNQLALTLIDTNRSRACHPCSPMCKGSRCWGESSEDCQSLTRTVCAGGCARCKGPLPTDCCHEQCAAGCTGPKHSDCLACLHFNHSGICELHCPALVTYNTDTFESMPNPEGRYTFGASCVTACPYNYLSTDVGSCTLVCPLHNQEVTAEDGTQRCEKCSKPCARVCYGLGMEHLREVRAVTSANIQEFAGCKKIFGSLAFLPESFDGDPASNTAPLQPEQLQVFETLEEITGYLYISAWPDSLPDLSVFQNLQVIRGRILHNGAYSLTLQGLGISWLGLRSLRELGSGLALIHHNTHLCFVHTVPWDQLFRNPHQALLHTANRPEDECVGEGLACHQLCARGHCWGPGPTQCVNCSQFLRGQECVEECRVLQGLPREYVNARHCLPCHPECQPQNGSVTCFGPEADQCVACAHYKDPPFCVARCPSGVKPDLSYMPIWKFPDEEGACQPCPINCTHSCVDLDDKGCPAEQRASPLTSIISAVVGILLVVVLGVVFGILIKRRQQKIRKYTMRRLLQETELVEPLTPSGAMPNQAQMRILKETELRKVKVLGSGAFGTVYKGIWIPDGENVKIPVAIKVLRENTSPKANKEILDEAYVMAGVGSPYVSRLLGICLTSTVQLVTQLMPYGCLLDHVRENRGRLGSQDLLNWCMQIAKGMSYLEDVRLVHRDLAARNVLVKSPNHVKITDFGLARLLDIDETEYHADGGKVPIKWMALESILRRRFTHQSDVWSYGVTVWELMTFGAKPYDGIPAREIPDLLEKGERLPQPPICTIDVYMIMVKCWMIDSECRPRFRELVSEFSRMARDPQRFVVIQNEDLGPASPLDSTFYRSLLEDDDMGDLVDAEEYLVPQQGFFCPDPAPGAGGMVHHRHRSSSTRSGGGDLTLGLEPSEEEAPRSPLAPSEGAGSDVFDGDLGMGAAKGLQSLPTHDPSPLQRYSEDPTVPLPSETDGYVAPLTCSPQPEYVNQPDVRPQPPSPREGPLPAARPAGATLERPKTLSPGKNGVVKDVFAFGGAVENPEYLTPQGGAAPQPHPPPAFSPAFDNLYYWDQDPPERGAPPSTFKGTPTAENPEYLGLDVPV

With `O=S(=O)(c1ccccc1)N1CCN(S(=O)(=O)c2ccccc2)C1`, the viability in [1] was 83.5%; in [3], 83.5% (inactive); in experiment [4], 97.5% (inactive); in experiment [5], 95.8% (inactive); in experiment [6] (setting [16]), 88.7%; in [6] (setting [17]), 95.8%. The viability was 93.8% (inactive) in experiment [12] and 93.5% (inactive) in experiment [13]. Besides, the Her2 level in [2] is 102% (inactive). The differential viability (reversal) in [6] (H69AR cells + 2 uM doxorubicin) was 7.07% (inactive). Also, the inhibition in [7] is -3.21% (inactive); in experiment [8], -4.5% (inactive); in [14], -0.14% (inactive). The values for the growth inhibition in experiment [9] and in [10] were -7.65% (inactive) and 6.15% (inactive), respectively. In addition, the viability increase in experiment [11] was -1.27% (inactive). In addition, the RAM network inhibition in experiment [15] was 3.22% (inactive).

For `CCc1ccc(N2CC(C(=O)OCC(=O)NC3CCS(=O)(=O)C3)CC2=O)cc1` (configuration not stated), the viability is 100% in [1]; 100% (inactive) in [3]; 98.6% (inactive) in [4]; 103% (inactive) in experiment [5]; 99.5% in experiment [6] (setting [16]); 103% in experiment [6] (setting [17]). Further, the viability in [12] was 96.5% (inactive). Also, the Her2 level in experiment [2] was 112% (inactive). Further, the differential viability (reversal) in [6] (H69AR cells + 2 uM doxorubicin) was 3.14% (inactive). Besides, the results for the inhibition in experiment [7], in experiment [8] and in experiment [14] were 3.12% (inactive), 7.54% (inactive) and 0.795% (inactive), respectively. Besides, the growth inhibition in [9] was -17% (inactive); in experiment [10] it was 1.96% (inactive). Further, in experiment [11], the viability increase was 1.23% (inactive). Also, in [15], the RAM network inhibition is 3.33% (inactive).

For the compound `CCCSc1nc2c(cnn2-c2ccc(C)cc2)c(=O)[nH]1`, the viability in experiment [1] was 93%; in experiment [3] it was 93% (inactive); in [4], 7.04% (active); in experiment [5], 19.1% (active); in experiment [6] (setting [16]), 22.6%; in [6] (setting [17]), 19.1%. Besides, the viability in experiment [12] was 40.5% (inactive). Also, the Her2 level in [2] is 99% (inactive). In addition, in [6] (H69AR cells + 2 uM doxorubicin), the differential viability (reversal) is -3.51% (inactive). Moreover, the inhibition was -2% (inactive) in [7], -2.62% (inactive) in [8] and 3.78% (inactive) in experiment [14]. The growth inhibition is -8.62% (inactive) in [9] and 6.35% (inactive) in experiment [10]. Moreover, in experiment [11], the viability increase was -8.01% (inactive). Besides, the RAM network inhibition in [15] is 4.52% (inactive).

On to `Cc1nc2ccc(Br)cn2c1NC(C)(C)C`, for which the viability in experiment [1] was 89.5%; in [3] it was 89.5% (inactive); in [4], 101% (inactive); in experiment [5], 86.8% (inactive); in experiment [6] (setting [16]) it was 86.3%; in [6] (setting [17]) it was 86.8%. Further, the viability in [12] was 89.2% (inactive). Further, in experiment [2], the Her2 level was 103% (inactive). Besides, the differential viability (reversal) in experiment [6] (H69AR cells + 2 uM doxorubicin) was 0.425% (inactive). The inhibition is -6.58% (inactive) in [7], -10.3% (inactive) in [8] and 1.55% (inactive) in experiment [14]. Moreover, the growth inhibition is -13.4% (inactive) in [9] and 4.22% (inactive) in [10]. For the same compound, in experiment [11], the viability increase is -2.98% (inactive). Also, in [15], the RAM network inhibition was 1.46% (inactive).

Take `Cc1ccc(S(=O)(=O)N2CCOCC2)cc1C(=O)Nc1nc(-c2cccnc2)cs1`: the viability in experiment [1] was 106%; in experiment [3] it was 106% (inactive); in experiment [4], 88.8% (inactive); in experiment [5], 103% (inactive); in experiment [6] (setting [16]), 94.3%; in experiment [6] (setting [17]), 103%. Also, the viability in experiment [12] was 96.8% (inactive). Further, in experiment [2], the Her2 level is 91% (inactive). For the same compound, the differential viability (reversal) in experiment [6] (H69AR cells + 2 uM doxorubicin) is 9% (inactive). In addition, the inhibition in experiment [7] is 0% (inactive); in [8], -3.33% (inactive); in experiment [14], 1.93% (inactive). The growth inhibition was -14.2% (inactive) in experiment [9] and -6.87% (inactive) in [10]. Further, in [11], the viability increase is -1.69% (inactive). Moreover, the RAM network inhibition in experiment [15] is 3.11% (inactive).

For `CCOCCCNC(=O)C(c1ccccc1)N(Cc1ccc2c(c1)OCO2)C(=O)CNC(C)=O` (configuration not stated), the viability is 100% in experiment [1]; 100% (inactive) in experiment [3]; 97.7% (inactive) in experiment [4]; 105% (inactive) in [5]; 102% in experiment [6] (setting [16]); 105% in [6] (setting [17]). The viability in [12] was 98.6% (inactive). Further, in experiment [2], the Her2 level is 108% (inactive). In experiment [6] (H69AR cells + 2 uM doxorubicin), the differential viability (reversal) is 2.97% (inactive). Besides, the inhibition in experiment [7] is -6.3% (inactive); in experiment [8], 1.59% (inactive); in experiment [14] it was 0.43% (inactive). Besides, the growth inhibition in experiment [9] was 3.28% (inactive); in experiment [10], -2.68% (inactive). Besides, the viability increase in [11] was -3.36% (inactive). Moreover, the RAM network inhibition in [15] is 1.52% (inactive).

The viability is a read-out of living cells in per cent, often relative to untreated cells. The inhibition is the relative decrease from the control value, in per cent.

The values are drawn from PubChem BioAssay.
